Experimental data from PubChem BioAssay (NCATS).
Several values for one entry are separate records, joined by “and”; a condition that tells them apart may be missing. Equal entries are not always repeated. Records with an inconclusive call do not appear. A call without a number means that no potency is given here. A structure can be active in one record and inactive in another. Activity calls are given as the source filed them. Unless noted, the call rests on the fitted dose curve; in most records, active means well fitted curve in the direction sought with a large enough effect; inconclusive means small, poorly fitted or top-dose-only effect, or another doubt; inactive means no such curve, though single readings can be large; an effect the other way counts as inactive or inconclusive. Non-standard residues stand in square brackets, D forms with d. Residues, ends and D or L forms follow the SMILES beside them. *: point of attachment. Sta = CC(C)C[C@H](N)[C@@H](O)CC(=O)O; Isovaleryl = CC(C)CC(=O)*

Experiments:
[1] = High-throughput drug toxicity screening in the BPDCN cell line Cal-1 (AID 1224825; call rule not given here); settings: Cal-1 BPDCN cell viability, qHTS; at 45.8 µM (top of the series) unless noted
How it was run: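 Percent activity derived from CellTiter-Glo luminescence, scaling DMSO to 100% and 9.2 uM final bortezomib to 0%. BPDCN Cal-1 cells (500/well, RPMI plus 10% FBS) incubated with compounds 48 hours at 37C before reading.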

[2] = qHTS assay for measurement of the activity of small molecule inhibitors on Zika virus induced Caspase-3 activity in human iPSC derived neural progenitor cells (hNPCs) (AID 1224857); further: nearly all actives have a fitted effect of over 65% in size; further: potency means the concentration at half of the fitted maximal effect
How it was run: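 After overnight (16–20 h) culture at 350 cells/well, hNPCs get compound, then ZIKV 2 FFU/cell one hour later. Six hours on, Caspase-Glo 3/7 is added and luminescence measured.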

[3] = qHTS assay for measurement of the activity of small molecule inhibitors on Zika virus induced Caspase-3 activity in human astrocytoma cells (AID 1224859); further: potency means the concentration at half of the fitted maximal effect
How it was run: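 Inhibition of Zika-induced caspase-3/7 activity: SNB-19 cells, 1 h compound pretreatment, ZIKV 2 FFU/cell for 6 h at 37 C, Caspase-Glo luminescence read-out.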

[4] = qHTS Screen of the MIPE 4.0 Collection Against Ewings Sarcoma (RDES) (AID 1259252); further: nearly all actives have a fitted effect of over 35% in size; further: potency means the concentration at half of the fitted maximal effect
How it was run: (§1)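 CellTiter-Glo luminescence after 48 h compound exposure (titration) gave viability; percent activity used DMSO-treated cells as no inhibition and medium-only wells as full inhibition. Cells grown in RPMI/5% FBS, dosed 4 h post-seeding.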

[5] = qHTS Screen of the MIPE 4.0 Collection Against Ewings Sarcoma (TC71) (AID 1259253); further: nearly all actives have a fitted effect of over 40% in size; further: potency means the concentration at half of the fitted maximal effect
How it was run: as §1

[6] = qHTS Screen of the MIPE 4.0 Collection Against Ewings Sarcoma (EW8) (AID 1259255); further: nearly all actives have a fitted effect of over 35% in size; further: potency means the concentration at half of the fitted maximal effect
How it was run: as §1

[7] = P-glycoprotein substrates identified in KB-8-5-11 adenocarcinoma cell line, qHTS therapeutic library screen (AID 1346987); further: nearly all actives have a fitted effect of over 65% in size; further: potency means the concentration at half of the fitted maximal effect
How it was run: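 Compounds are pinned in dose-response onto KB-8-5-11 cells (500 cells/well, colchicine-free medium) and left 72 h at 37 degree C. CellTiter-Glo luminescence then yields AC50 values.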

[8] = Natriuretic polypeptide receptor (hNpr1) antagonism - Pilot counterscreen GloSensor control cell line (AID 1347045; calls by dose curve; further: potency means the concentration at half of the fitted maximal effect)
How it was run: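 Control counterscreen: luciferase cGMP-biosensor HEK293 cells (no Npr1) received compound for 30 min at room temperature after GloSensor substrate loading. Luminescence was measured before and 20 min after soluble guanylyl cyclase activation by 50 uM nitroprusside.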

[9] = biological target: Atrial natriuretic peptide receptor 1 (Homo sapiens) (UniProt P16066); assay: Natriuretic polypeptide receptor (hNpr1) antagonism - Pilot screen (AID 1347049; calls by dose curve;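 further: HEK293 cells with hNpr1 and GloSensor cGMP luciferase stimulated by 0.1 nM hNppA; agonist-evoked cGMP luminescence read 20 min after hNppA addition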; further: potency means the concentration at half of the fitted maximal effect)
Sequence of Atrial natriuretic peptide receptor 1 (Homo sapiens) (P16066 whole entry, looked up): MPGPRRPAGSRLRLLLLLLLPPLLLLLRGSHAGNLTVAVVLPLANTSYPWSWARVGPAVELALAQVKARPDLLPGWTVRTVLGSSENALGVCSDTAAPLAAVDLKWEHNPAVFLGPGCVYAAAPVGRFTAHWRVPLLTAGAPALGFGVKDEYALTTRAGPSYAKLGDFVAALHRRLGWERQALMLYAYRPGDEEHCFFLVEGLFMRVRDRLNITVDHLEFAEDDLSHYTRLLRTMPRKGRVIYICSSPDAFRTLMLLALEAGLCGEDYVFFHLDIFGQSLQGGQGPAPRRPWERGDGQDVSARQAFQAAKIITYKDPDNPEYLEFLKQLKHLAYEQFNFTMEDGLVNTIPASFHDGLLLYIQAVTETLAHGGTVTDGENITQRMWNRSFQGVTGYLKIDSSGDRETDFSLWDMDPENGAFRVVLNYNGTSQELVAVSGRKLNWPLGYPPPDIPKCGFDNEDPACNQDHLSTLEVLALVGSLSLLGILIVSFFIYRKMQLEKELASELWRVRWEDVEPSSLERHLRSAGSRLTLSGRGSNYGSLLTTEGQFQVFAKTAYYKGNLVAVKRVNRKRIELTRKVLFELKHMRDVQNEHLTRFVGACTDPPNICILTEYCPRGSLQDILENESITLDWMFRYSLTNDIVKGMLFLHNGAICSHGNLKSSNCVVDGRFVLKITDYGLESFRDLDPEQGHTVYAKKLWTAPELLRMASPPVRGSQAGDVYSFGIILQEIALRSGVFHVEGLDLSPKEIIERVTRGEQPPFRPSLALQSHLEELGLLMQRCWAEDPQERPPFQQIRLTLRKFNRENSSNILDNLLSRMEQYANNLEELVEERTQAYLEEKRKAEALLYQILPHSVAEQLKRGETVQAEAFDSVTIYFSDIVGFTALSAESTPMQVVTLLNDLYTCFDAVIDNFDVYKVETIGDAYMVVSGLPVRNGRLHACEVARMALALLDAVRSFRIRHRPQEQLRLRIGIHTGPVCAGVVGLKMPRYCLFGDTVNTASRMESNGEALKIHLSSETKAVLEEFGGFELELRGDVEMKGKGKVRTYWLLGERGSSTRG
How it was run: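 Receptor antagonism read as cGMP-dependent luminescence in hNpr1/pGS-40F HEK293 cells: pre-read after 30 min compound exposure, post-read 20 min after hNppA agonist at 0.1 nM final, all at room temperature, protected from light; A-71915 titration as control.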

[10] = biological target: Atrial natriuretic peptide receptor 2 (Homo sapiens) (UniProt P20594); assay: Natriuretic polypeptide receptor (hNpr2) antagonism - Pilot subtype selectivity assay (AID 1347050; calls by dose curve; further: potency means the concentration at half of the fitted maximal effect)
Sequence of Atrial natriuretic peptide receptor 2 (Homo sapiens) (P20594 whole entry, looked up): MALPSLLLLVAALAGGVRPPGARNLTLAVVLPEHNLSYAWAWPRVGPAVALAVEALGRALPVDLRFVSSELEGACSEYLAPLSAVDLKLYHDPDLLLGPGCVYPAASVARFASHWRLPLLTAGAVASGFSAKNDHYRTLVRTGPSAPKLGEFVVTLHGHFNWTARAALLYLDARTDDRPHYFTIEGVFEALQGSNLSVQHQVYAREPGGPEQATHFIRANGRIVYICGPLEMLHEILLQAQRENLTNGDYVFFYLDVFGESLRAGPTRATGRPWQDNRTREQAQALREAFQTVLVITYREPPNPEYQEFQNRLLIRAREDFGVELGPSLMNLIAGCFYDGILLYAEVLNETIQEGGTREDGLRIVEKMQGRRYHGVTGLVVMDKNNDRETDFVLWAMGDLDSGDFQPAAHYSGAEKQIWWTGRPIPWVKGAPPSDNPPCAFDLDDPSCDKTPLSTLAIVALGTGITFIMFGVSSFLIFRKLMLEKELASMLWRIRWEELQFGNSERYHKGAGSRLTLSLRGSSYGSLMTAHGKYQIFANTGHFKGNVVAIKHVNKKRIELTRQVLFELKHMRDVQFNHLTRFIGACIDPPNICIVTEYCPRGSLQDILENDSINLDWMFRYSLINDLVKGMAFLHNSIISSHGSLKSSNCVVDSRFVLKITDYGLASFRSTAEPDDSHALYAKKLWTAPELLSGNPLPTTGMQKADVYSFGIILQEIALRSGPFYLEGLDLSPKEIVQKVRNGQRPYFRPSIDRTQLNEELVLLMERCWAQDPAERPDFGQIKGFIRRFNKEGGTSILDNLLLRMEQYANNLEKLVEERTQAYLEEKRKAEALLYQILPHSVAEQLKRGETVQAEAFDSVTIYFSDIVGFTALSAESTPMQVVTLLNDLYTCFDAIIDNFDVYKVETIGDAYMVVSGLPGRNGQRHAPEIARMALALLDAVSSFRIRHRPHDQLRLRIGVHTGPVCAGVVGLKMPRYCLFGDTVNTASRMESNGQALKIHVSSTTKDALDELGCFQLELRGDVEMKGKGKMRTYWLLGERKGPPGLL
How it was run: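 Antagonist mode: compounds (LOPAC1280, seven 1:5 dilutions) added 30 min before 1 nM hNppC stimulation of hNpr2-HEK293 cGMP-sensor cells; luminescence read before and 20 min after agonist at ambient temperature.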

[11] = qHTS Screen of the MIPE 4.0 Collection Against Ewings Sarcoma (TC32) (AID 1259256); further: nearly all actives have a fitted effect of over 45% in size; further: potency means the concentration at half of the fitted maximal effect
How it was run: as §1

[12] = qHTS assay to identify small molecule inhibitors of chordoma cells - UCH-1 (AID 1259355); further: nearly all actives have a fitted effect of over 55% in size; further: potency means the concentration at half of the fitted maximal effect
How it was run: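 800 cells/well, overnight attach; compounds pinned at 15 concs, then auranofin/camptothecin/doxorubicin/rubitecan/topotecan combo added; 48hr 37 C, 5% CO2; CellTiter-Glo, 30min RT, luminescence.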

[13] = qHTS assay to identify small molecule inhibitors of chordoma cells - UCH-2 (AID 1259356); further: potency means the concentration at half of the fitted maximal effect
[14] = P-glycoprotein substrates identified in KB-3-1 adenocarcinoma cell line, qHTS therapeutic library screen (AID 1346986); further: nearly all actives have a fitted effect of over 60% in size
How it was run: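 Viability read by CellTiter-Glo after 72 h compound exposure in dose-response of KB-3-1 and KB-8-5-11 (P-gp-high) cells. Hits needed AC50 < 10 uM, >50% maximum response and curve class -1.1 to -2.4. Cherry-picks retested ± tariquidar, including pcDNA/MDR-19 HEK-293 pair.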

[15] = Identifying Small Molecule Inhibitors of Pancreatic Cancer Stem Cells (A2780, Spheroid) (AID 1259357); settings: Potency: A2780 spheroid viability;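 further: compound exposure lasted 48 h before the ATP luminescence read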; further: potency means the concentration at half of the fitted maximal effect
How it was run: (§2)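 Adherent (2D) versus sphere (3D) formats; spheres generated 14 d in SCM beforehand. Compound transferred by pin tool after 4 h, 48 h incubation, CellTiter-Glo endpoint.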

[16] = Identifying Small Molecule Inhibitors of Pancreatic Cancer Stem Cells (SN12C, Adherent) (AID 1259358);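 further: cell survival measured after 48 h of compound exposure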; further: potency means the concentration at half of the fitted maximal effect
How it was run: (§3)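 Cytotoxicity read by CellTiter-Glo luminescence after 48 h compound exposure at 37C; percent activity scaled between DMSO-treated cells and cell-free wells. Spheroid formats used cells pre-formed 14 days in stem cell media on hydrogel.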

[17] = Identifying Small Molecule Inhibitors of Pancreatic Cancer Stem Cells (SN12C, Spheroid) (AID 1259360); settings: Potency: SN12C spheroid viability; further: potency means the concentration at half of the fitted maximal effect
How it was run: as §2

[18] = Identifying Small Molecule Inhibitors of Pancreatic Cancer Stem Cells (Panc1, Spheroid) (AID 1259359); settings: Panc1 spheroid cancer stem cell viability;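 further: potency means the concentration at half of the fitted maximal effect; compound exposure lasted 48 h before reading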
How it was run: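 Spheroids grown 14 days in stem cell media on hydrogel-coated nonadherent plates; 2D lines seeded directly. Compounds added after 4 h attachment, 48 h at 37C, 5% CO2; CellTiter-Glo luminescence normalized to DMSO (no inhibition) and no-cell wells (full inhibition).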

[19] = Identifying Small Molecule Inhibitors of Pancreatic Cancer Stem Cells (A278, Adherent) (AID 1259361); further: nearly all actives have a fitted effect of over 35% in size
How it was run: as §3

[20] = Identifying Small Molecule Inhibitors of Pancreatic Cancer Stem Cells (Panc1, Adherent) (AID 1259362); settings: Potency: viability; further: potency means the concentration at half of the fitted maximal effect
How it was run: as §3

CC1(C)C(=O)N(CCN2CCC(C(=O)c3ccc(F)cc3)CC2)c2ccccc21
viability (% of control) [1]: 85.6%
Potency [2]: inactive
Potency [3]: inactive
Potency [4]: inactive
Potency [5]: inactive
Potency [6]: inactive
Potency [7]: inactive
Potency [8]: inactive
Potency [9]: inactive
Potency [10]: inactive

CC(C)CC(=O)N[C@H](C(=O)N[C@H](C(=O)N[C@@H](CC(C)C)[C@@H](O)CC(=O)N[C@@H](C)C(=O)N[C@@H](CC(C)C)[C@@H](O)CC(=O)O)C(C)C)C(C)C (Isovaleryl-VV[Sta]A[Sta]-OH)
viability (% of control) [1]: 39.4%
Potency [2]: inactive
Potency [3]: inactive
Potency [4]: inactive
Potency [5]: inactive
Potency [6]: inactive
Potency [11]: inactive
Potency [12]: inactive
Potency [13]: inactive

CC(C)[N+]1(C)[C@@H]2CC[C@H]1CC(OC(=O)C(CO)c1ccccc1)C2 (stereo not given in full)
viability (% of control) [1]: 31.8%
Potency [2]: inactive
Potency [3]: inactive
Potency [4]: inactive
Potency [5]: inactive
Potency [6]: inactive
Potency [11]: inactive
Potency [12]: inactive
Potency [13]: inactive
Potency [7]: inactive

O=Nc1c(-c2c(O)[nH]c3cc(Br)ccc23)[nH]c2ccccc12
viability (% of control) [1]: 1.62%
Potency [2]: inactive
Potency [3]: inactive
Potency [4]: 3.32 µM (active)
Potency [5]: 7.43 µM (active)
Potency [6]: 4.18 µM (active)
Potency [11]: 4.18 µM (active)

Oc1ccc(OCc2ccccc2)cc1
viability (% of control) [1]: 18.2%
Potency [2]: inactive and 11.8 µM (active)
Potency [3]: inactive
Potency [4]: 2.35 µM (active)
Potency [5]: 9.35 µM (active)
Potency [6]: 4.18 µM (active)
Potency [11]: 4.18 µM (active)
Potency [12]: inactive
Potency [13]: inactive
Potency [14]: inactive
Potency [7]: inactive

CCOC(=O)C1=C(O)C(=O)N(Cc2ccccc2)C1
viability (% of control) [1]: 112%
Potency [2]: inactive
Potency [3]: inactive
Potency [4]: inactive
Potency [5]: inactive
Potency [6]: inactive
Potency [15]: inactive
Potency [16]: inactive
Potency [17]: inactive
Potency [7]: inactive

c1ccc2[nH]c(-c3cscn3)nc2c1
viability (% of control) [1]: 102%
Potency [2]: 16.6 µM (active)
Potency [3]: 16.6 µM (active)
Potency [4]: inactive
Potency [5]: inactive
Potency [6]: inactive
Potency [12]: inactive
Potency [13]: inactive

O=C(c1ccccc1)c1ccc2n1CCC2C(=O)O (stereo not given)
viability (% of control) [1]: 15.1%
Potency [2]: 18.7 µM (active)
Potency [3]: 16.6 µM (active)
Potency [4]: 3.32 µM (active)
Potency [5]: 4.18 µM (active)
Potency [6]: 6.62 µM (active)
Potency [11]: 3.72 µM (active)
Potency [12]: inactive
Potency [13]: inactive
Potency [7]: inactive
Potency [8]: inactive
Potency [9]: inactive
Potency [10]: inactive

O=c1oc2cc(O)ccc2s1
viability (% of control) [1]: 92.8%
Potency [2]: 11.8 µM (active)
Potency [3]: inactive
Potency [4]: 16.6 µM (active)
Potency [5]: 18.7 µM (active)
Potency [6]: 13.2 µM (active)
Potency [11]: 20.9 µM (active)
Potency [12]: inactive
Potency [13]: inactive
Potency [7]: inactive

CN(C)c1ccc2nc3ccc(=[N+](C)C)cc-3sc2c1
viability (% of control) [1]: 8.34%
Potency [2]: inactive
Potency [3]: inactive
Potency [4]: 2.35 µM (active)
Potency [5]: 3.72 µM (active)
Potency [6]: 4.69 µM (active)
Potency [12]: 7.94 µM (active)
Potency [13]: 14.6 µM (active)

CN(C)C(=O)[C@H](O)[C@H](Cc1ccccc1)NC(=O)c1cc2cc(Cl)ccc2[nH]1
viability (% of control) [1]: 43.4%
Potency [2]: inactive
Potency [3]: inactive
Potency [4]: 18.7 µM (active)
Potency [5]: 16.6 µM (active)
Potency [6]: 23.5 µM (active)
Potency [14]: inactive
Potency [7]: inactive

CCCCC(CC)COC(=O)C(C#N)=C(c1ccccc1)c1ccccc1 (stereo not given)
viability (% of control) [1]: 112%
Potency [2]: inactive
Potency [3]: inactive
Potency [4]: inactive
Potency [5]: inactive
Potency [6]: inactive
Potency [11]: inactive
Potency [12]: inactive
Potency [13]: inactive
Potency [14]: inactive

O=C(CS(=O)Cc1ccco1)NCC=CCOc1cc(CN2CCCCC2)ccn1 (stereo not given)
viability (% of control) [1]: 112%
Potency [2]: inactive
Potency [3]: inactive
Potency [4]: inactive
Potency [5]: inactive
Potency [6]: inactive
Potency [11]: inactive
Potency [12]: inactive
Potency [13]: inactive
Potency [7]: inactive

CNC[C@@H](O)[C@@H](O)[C@H](O)[C@H](O)CO
viability (% of control) [1]: 115%
Potency [2]: inactive
Potency [3]: inactive
Potency [4]: inactive
Potency [5]: inactive
Potency [6]: inactive
Potency [11]: inactive
Potency [12]: inactive
Potency [13]: inactive
Potency [7]: inactive

CCN(CC)C(=S)SSC(=S)N(CC)CC
viability (% of control) [1]: 3.25%
Potency [2]: 10 µM (active)
Potency [3]: inactive
Potency [4]: 0.118 µM (active)
Potency [5]: 0.0132 µM (active)
Potency [6]: 0.0187 µM (active)
Potency [12]: inactive
Potency [13]: inactive
Potency [8]: 3.29 µM (active)
Potency [9]: 2.39 µM (active)
Potency [10]: 5.21 µM (active)

C[Se]CCC(N)C(=O)O (stereo not given)
viability (% of control) [1]: 109% [at 92.2 µM]
Potency [2]: inactive
Potency [3]: inactive
Potency [4]: inactive
Potency [5]: inactive
Potency [6]: inactive
Potency [12]: inactive
Potency [13]: inactive
Potency [7]: inactive

CC1=C(C)C(=O)C(C(CCCCCC(=O)O)c2ccccc2)=C(C)C1=O (stereo not given)
viability (% of control) [1]: 115%
Potency [2]: inactive
Potency [3]: inactive
Potency [4]: inactive
Potency [5]: inactive
Potency [6]: inactive
Potency [11]: inactive
Potency [12]: inactive
Potency [13]: inactive
Potency [7]: inactive

CCN(CC)CCOc1ccc(Nc2ncc3cc(-c4c(Cl)cccc4Cl)c(=O)n(C)c3n2)cc1
viability (% of control) [1]: 2.59%
Potency [2]: inactive
Potency [3]: inactive
Potency [4]: 1.87 µM (active)
Potency [5]: 3.32 µM (active)
Potency [6]: 0.235 µM (active)
Potency [15]: 13.2 µM (active)
Potency [16]: 0.662 µM (active)
Potency [18]: 1.05 µM (active)
Potency [17]: 16.6 µM (active)
IC50 (viability decrease) [19]: 1.48 µM (active)
Potency [20]: 0.296 µM (active)
Potency [7]: 166 nM (active)

CCCS(=O)c1ccc2nc(NC(=O)OC)[nH]c2c1 (stereo not given)
viability (% of control) [1]: 13.7%
Potency [2]: 10 µM (active) and 16.6 µM (active)
Potency [3]: 20.9 µM (active)
Potency [4]: 20.9 µM (active)
Potency [5]: 23.5 µM (active)
Potency [6]: 20.9 µM (active)
Potency [11]: 23.5 µM (active)
Potency [7]: 20.9 µM (active) and 13 µM (active)
